# Source: ChEMBL document CHEMBL5606460, “ASAP - DENV-2 NS2B-NS3 protease fluorescence single point” (2024)
# About 110 (5.5%) of roughly 2,000 compounds showed an effect of 50% or more. For the sample, strong results were picked, then their nearest neighbours and some compounds at random.
# Biological target: Genome polyprotein (dengue virus type 2) (UniProt P29990)
# [1] = Thailand/16681/1984, Concentration 25.0 uM, Number of replicates 1.0
smiles,measurement,setting,value
Cc1cc(CO)c2cccc(CC(=O)Nc3cccc(C(N)=O)c3)c2n1,inhibition,"Thailand/16681/1984, Concentration 49.95 uM, Number of replicates 2.0, Standard deviation 0.3351031861891448 %",71.5%
same,inhibition,"Thailand/16681/1984, Concentration 99.9 uM, Number of replicates 2.0, Standard deviation 0.3101738310571331 %",94.2%
Cc1cc(CO)c2cccc(CC(=O)Nc3nonc3C(N)=O)c2n1,inhibition,"Thailand/16681/1984, Concentration 49.95 uM, Number of replicates 2.0, Standard deviation 0.10454576349345478 %",97.1%
same,inhibition,"Thailand/16681/1984, Concentration 99.9 uM, Number of replicates 2.0, Standard deviation 0.006921524049853062 %",99%
Cc1cc(CO)c2cccc(Cc3cccc(C(=O)Nc4nonc4C(N)=O)c3)c2n1,inhibition,"Thailand/16681/1984, Concentration 49.95 uM, Number of replicates 2.0, Standard deviation 1.9942580477177279 %",23.4%
same,inhibition,"Thailand/16681/1984, Concentration 99.9 uM, Number of replicates 2.0, Standard deviation 1.5142007227316114 %",73%
Cc1cc(CO)c2cccc(Nc3nonc3C(N)=O)c2n1,inhibition,"Thailand/16681/1984, Concentration 49.95 uM, Number of replicates 2.0, Standard deviation 1.5271718368293243 %",11%
same,inhibition,"Thailand/16681/1984, Concentration 99.9 uM, Number of replicates 2.0, Standard deviation 3.697399383401008 %",23.8%
Cc1cc(CO)c2cccc(Cc3ccccc3NC(=O)Cc3cccc(CN)c3)c2n1,inhibition,"Thailand/16681/1984, Concentration 49.95 uM, Number of replicates 2.0, Standard deviation 1.4858035354408357 %",-0.82%
same,inhibition,"Thailand/16681/1984, Concentration 99.9 uM, Number of replicates 2.0, Standard deviation 1.2081673980721888 %",5.26%
Cc1cc(CO)c2cccc(Cc3ccccc3C(=O)Nc3nonc3C(N)=O)c2n1,inhibition,"Thailand/16681/1984, Concentration 49.95 uM, Number of replicates 2.0, Standard deviation 0.20481615067396447 %",9.42%
same,inhibition,"Thailand/16681/1984, Concentration 99.9 uM, Number of replicates 2.0, Standard deviation 0.252245853764608 %",28.4%
Cc1cc(CO)c2cccc(Cc3ccccc3C(=O)Nc3cccc(C(N)=O)c3)c2n1,inhibition,"Thailand/16681/1984, Concentration 49.95 uM, Number of replicates 2.0, Standard deviation 0.1803817681308647 %",4.23%
same,inhibition,"Thailand/16681/1984, Concentration 99.9 uM, Number of replicates 2.0, Standard deviation 0.18828716821235608 %",9.06%
Cc1cc(CO)c2cccc(Cc3cccc(C(=O)Nc4cc(O)[nH]n4)c3)c2n1,inhibition,"Thailand/16681/1984, Concentration 49.95 uM, Number of replicates 2.0, Standard deviation 1.1139101860624252 %",16.1%
same,inhibition,"Thailand/16681/1984, Concentration 99.9 uM, Number of replicates 2.0, Standard deviation 0.5605490390974336 %",35%
Cc1cc(CO)c2cccc(Cc3cccc(C(=O)Nc4cccc(C(N)=O)c4)c3)c2n1,inhibition,"Thailand/16681/1984, Concentration 49.95 uM, Number of replicates 2.0, Standard deviation 0.8487279472032775 %",0.063%
same,inhibition,"Thailand/16681/1984, Concentration 99.9 uM, Number of replicates 2.0, Standard deviation 0.25943340872226184 %",4.4%
O=Cc1ccc(N2CCC(C(=O)NCc3ccc(C(F)(F)F)nc3)CC2)cc1,inhibition,[1],14.9%
CC(C)(CO)NC(=O)c1cc(Cl)cc(OCc2ccccn2)c1,inhibition,"Thailand/16681/1984, Concentration 49.5 uM, Number of replicates 2.0, Standard deviation 3.9117339361958243 %",-3.57%
same,inhibition,"Thailand/16681/1984, Concentration 99.01 uM, Number of replicates 2.0, Standard deviation 3.9139588683287148 %",-3.56%
same,inhibition,"Thailand/16681/1984, Concentration 198.0 uM, Number of replicates 2.0, Standard deviation 3.978479645326132 %",-2.33%
O=Cc1ccc(N2CCC(C(=O)N3CCS[C@H]3c3ccc([N+](=O)[O-])cc3)CC2)cc1,inhibition,[1],10.8%
CNC(=O)c1cc(Cl)ccc1NS(=O)(=O)c1ccc(Cn2cncn2)cc1,inhibition,"Thailand/16681/1984, Concentration 49.5 uM, Number of replicates 2.0, Standard deviation 0.7766096317793165 %",-1.89%
same,inhibition,"Thailand/16681/1984, Concentration 99.01 uM, Number of replicates 2.0, Standard deviation 1.2995063622910579 %",-0.333%
same,inhibition,"Thailand/16681/1984, Concentration 198.0 uM, Number of replicates 2.0, Standard deviation 1.6197418261994996 %",2.7%
CS(=O)(=O)N1CCC(NC(=O)C2CCN(c3ccc(C=O)cc3)CC2)CC1,inhibition,[1],12%
O=Cc1ccc(N2CCC(C(=O)Nc3ncnc(Cl)c3Cl)CC2)cc1,inhibition,[1],10.5%
C=CCN(Cc1cccc(OC)c1)C(=O)C1CCN(c2ccc(C=O)cc2)CC1,inhibition,[1],13.3%
Cc1ccc(NC(=O)C2CCN(c3ccc(C=O)cc3)CC2)cc1I,inhibition,[1],9.87%
Cc1cc(CO)c2cccc(Cc3ccccc3NC(=O)Cc3nnc(C)[nH]3)c2n1,inhibition,"Thailand/16681/1984, Concentration 49.95 uM, Number of replicates 2.0, Standard deviation 1.0489246346930539 %",2.09%
same,inhibition,"Thailand/16681/1984, Concentration 99.9 uM, Number of replicates 2.0, Standard deviation 0.8121374020252716 %",10.7%
O=Cc1ccc(N2CCC(C(=O)NCc3ccc(-c4ccccn4)cc3)CC2)cc1,inhibition,[1],6.55%
CC(=O)N[C@@H](CCCN)C(=O)Nc1ccccc1Cc1cccc2c(CO)cc(C)nc12,inhibition,"Thailand/16681/1984, Concentration 49.95 uM, Number of replicates 2.0, Standard deviation 1.2344771467866291 %",-4.07%
same,inhibition,"Thailand/16681/1984, Concentration 99.9 uM, Number of replicates 2.0, Standard deviation 0.6037374205287288 %",4.36%
CC(=O)N[C@@H](CCCN)C(=O)Nc1cccc2c(CO)cc(C)nc12,inhibition,"Thailand/16681/1984, Concentration 99.9 uM, Number of replicates 2.0, Standard deviation 2.7664513641226787 %",9.57%
CC(=O)N[C@@H](Cc1ccc(O)cc1)C(=O)Nc1cccc2c(CO)cc(C)nc12,inhibition,"Thailand/16681/1984, Concentration 49.95 uM, Number of replicates 2.0, Standard deviation 2.4752459751189644 %",-9.17%
same,inhibition,"Thailand/16681/1984, Concentration 99.9 uM, Number of replicates 2.0, Standard deviation 3.123465853915667 %",-9.54%
CC(=O)N[C@@H](CCCCN)C(=O)Nc1cccc2c(CO)cc(C)nc12,inhibition,"Thailand/16681/1984, Concentration 49.95 uM, Number of replicates 2.0, Standard deviation 0.7189645441339965 %",35.5%
same,inhibition,"Thailand/16681/1984, Concentration 99.9 uM, Number of replicates 2.0, Standard deviation 0.1513618084697797 %",97.4%
CC(=O)N[C@@H](CCCCN)C(=O)Nc1ccccc1Cc1cccc2c(CO)cc(C)nc12,inhibition,"Thailand/16681/1984, Concentration 49.95 uM, Number of replicates 2.0, Standard deviation 0.842601818478522 %",-5.54%
same,inhibition,"Thailand/16681/1984, Concentration 99.9 uM, Number of replicates 2.0, Standard deviation 0.16339684106206548 %",1.8%
CC(=O)N[C@@H](Cc1ccc(CN)cc1)C(=O)Nc1cccc2c(CO)cc(C)nc12,inhibition,"Thailand/16681/1984, Concentration 49.95 uM, Number of replicates 2.0, Standard deviation 0.08390662036506401 %",24.9%
same,inhibition,"Thailand/16681/1984, Concentration 99.9 uM, Number of replicates 2.0, Standard deviation 0.3339864632910001 %",96.3%
